# Screens as filed in PubChem.
# PrPC surface inh: reduces human prion protein on the cell surface. cell surface PrPC, TR-FRET read-out. inhibition, % at 13.8 µM. actives 0.43% (n = 370,000). AID 720596; in the data active means inhibition above about 24%; further: 0% = median of the test wells and 100% = reference compound wells
# SARS 3CLpro inh: SARS-CoV 3CLpro protease inhibition; inhibition, % at 6 µM; actives 0.14% (n = 290,000); P0C6X7; recombinant SARS-CoV 3CLpro, quenched FRET peptide cleavage; in the data active means inhibition above about 12%
# SSB-PriA inh: blocks PriA binding to SSB C-terminal tail; AID 1272365; inhibition, % at 33 µM; actives 0.6% (n = 430,000); AlphaScreen SSBct-PriA binding, biotinylated peptide; in the data active means inhibition mostly above about 37%, no sharp cut-off; inactive means mostly below about 20%;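 further: plate controls were negative control peptide for no effect and reference peptide for full effect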
# PrP 5UTR inh: inhibition of PrP 5' UTR reporter expression; cell-based PrP 5' UTR mRNA reporter, plate reader; inhibition, % (no concentration beside the values); actives 0.35% (n = 340,000); AID 488862; in the data active means inhibition above about 52%; further: 0 = median of the neutral control wells
# BJeLR lethal: BJeLR cell viability loss; BJeLR (HRASV12) viability, CellTiter-Glo ATP luminescence, 48 h; inhibition, % (no concentration beside the values); actives 0.17% (n = 300,000); in the data active means inhibition above about 50%
# PrPC confirm: confirmation of inhibitors of cell surface human prion protein. shares compounds with PrPC surface inh. cell surface PrPC level, TR-FRET. inhibition, % at 13.8 µM. actives 65% (n = 1,500). AID 743200; in the data active means inhibition above about 25%
# LD9 tox: LD9 cell cytotoxicity, PrPc inhibitor counter-screen | LD9 cells cytotoxicity, luminescence viability | shares compounds with PrPC surface inh | AID 743201 | inhibition, % at 13.8 µM | actives 29% (n = 1,500); in the data active means inhibition above about 9.5%
# Starred values were filed as active, the others as inactive; / = no result shown. Shown are actives, neighbours in structure and some others; about 1.2% of the full set was active somewhere.
SMILES,PrPC surface inh,SARS 3CLpro inh,SSB-PriA inh,PrP 5UTR inh,BJeLR lethal,PrPC confirm,LD9 tox
O=C(CSc1cnc2ccccc2n1)NC1CCCC1,33.1*,2.8,0.2,-13.1,-4.0,39.7*,-1.0
CCOc1ccccc1-c1n[nH]c(=S)o1,26.9*,-1.6,-1.1,-19.8,-7.2,25.1*,-6.7
N#CCC(=O)NN=Cc1cc(Br)ccc1OCc1cccc2ccccc12,/,/,-0.2,/,/,/,/
Cc1cc(C)cc(NC(=O)NCCn2ncccc2=O)c1,/,/,-13.0,/,/,/,/
O=C(Cc1cccs1)Nc1nc(-c2ccc(F)c(F)c2)cs1,23.0,-1.7,-29.3,-21.9,-5.7,/,/
COc1ccc(Nc2nc(OC)nc(OC)n2)cc1,-1.9,-1.5,-3.2,-19.7,-0.8,/,/
CC(=O)c1c(OC(=O)c2ccc(C)cc2)c2ccccc2n1C,0.9,8.6,-16.9,-1.1,0.4,/,/
CC(=O)N=c1sc2nc3ccccc3nc2n1N(C(C)=O)C(C)=O,27.8*,-6.7,1.2,-11.7,-6.2,37.4*,2.9
COC(=O)CSc1nc(Cc2ccccc2)nc2ccccc12,67.7*,5.2,-25.3,-17.8,7.5,91.1*,-7.2
Cc1nc2ncccn2c1-c1csc(Nc2ccc(S(N)(=O)=O)cc2)n1,-11.7,-0.9,-1.5,-15.1,-6.1,/,/
O=C(NC(Cc1c[nH]c2ccccc12)C(=O)NN=Cc1ccc(Cl)cc1)c1cccs1 (stereo not given),/,/,-5.2,/,/,/,/
COc1cc2nc(C3CCC3)n(NC(=O)c3ccco3)c(=O)c2cc1OC,41.4*,4.6,-27.5,-1.7,34.7,36.9*,-4.7
O=c1[nH]c(SCc2ccc(Cl)cc2)nc2ccsc12,3.8,-0.8,8.2,/,-1.6,/,/
O=C(Cc1cccs1)Nc1nc(-c2ccc(F)cc2F)cs1,26.2*,7.7,-22.0,-12.3,15.5,15.7,-7.3
Cc1ccc(SC2=C[C@@]3(O)CC[C@@H](O)[C@@](Sc4ccc(C)cc4)(C2=O)[C@H]3O)cc1,27.0*,/,/,/,/,19.6,-9.0
O=[N+]([O-])c1cccnc1S(=O)(=O)c1ccccc1,38.0*,-2.2,-13.1,-15.2,-0.9,-6.7,97.8*
Cn1nc(C(=O)N2CCC(c3nn(C)c(=O)n3C3CC3)CC2)ccc1=O,/,/,-2.0,/,/,/,/
c1ccc(CCNc2ccnc3cc4ccccc4cc23)cc1,80.4*,2.0,3.2,-39.4,22.0,23.3,80.2*
CCOC(=O)N1CCN(C(=O)Cn2nc3n(c(=O)c2=O)CCN3c2ccccc2)CC1,/,/,-1.0,/,/,/,/
CCOC(=O)CSc1nc(Cc2ccccc2)nc2ccccc12,64.4*,-1.5,-33.7,-10.8,7.0,88.9*,-0.6
CN(C)c1ccc(Sc2ccc3nc(N)nc(N)c3c2)cc1,32.9*,/,/,/,/,34.9*,15.4*
CC(C)n1c(/C=C/[C@@H](O)C[C@@H](O)CC(=O)O)c(-c2ccc(F)cc2)c2ccccc21,-0.9,2.1,-8.6,-7.5,17.0,/,/
COC(=O)CSc1ccnc2cc(Cl)ccc12,68.1*,-4.5,1.5,-11.2,12.5,91.9*,-6.0
CCOc1ccc(/C(O)=C2/C(=O)C(=O)N(c3ccccn3)C2c2ccc(F)cc2)c(C)c1 (stereo not given),29.4*,7.9,/,-10.6,1.9,63.1*,-5.9
N#Cc1c(-c2ccccc2)nc(SCC(=O)NC2CCCCC2)[nH]c1=O,36.1*,0.8,-9.0,2.9,/,39.4*,-9.8
SMILES,PrPC surface inh,SARS 3CLpro inh,SSB-PriA inh,PrP 5UTR inh,BJeLR lethal,PrPC confirm,LD9 tox
CC(C(=O)NCc1cccnc1)n1nnc2ccccc2c1=O (stereo not given),/,/,-12.0,/,/,/,/
O=C(Cc1c[nH]c2ccccc12)Nc1ccc(Nc2ccncc2)cc1,5.3,/,/,/,/,/,/
C=CCNC(=O)c1onc(CSc2ccc(OC)cc2)c1C(=O)O,36.8*,3.7,-1.4,-21.5,-6.6,5.3,-6.0
O=C(Nc1ccc(OC(F)F)c(Cl)c1)Nc1ccc2c(c1)OCO2,28.9*,1.6,-9.8,-51.3,-11.7,21.7,2.9
NC(=NOS(=O)(=O)c1ccccc1)c1ccccn1,/,/,-8.8,/,/,/,/
Cc1ccccc1-c1csc2c(=O)n(CCOc3ccccc3)cnc12,/,/,5.0,/,/,/,/
CC(c1ccccn1)C(C)(O)C(C)c1ccccn1 (stereo not given),-5.0,/,-6.8,-6.7,/,/,/
COc1ccc(NC(=O)c2nn(-c3cccc(F)c3)c(OC)cc2=O)c(OC)c1,/,/,-15.0,/,/,/,/
COc1cc2c(cc1OC)C(C1C(=O)CC(C)(C)CC1=O)N(C(=O)CCl)CC2 (stereo not given),-3.3,-2.5,2.3,-8.0,-6.6,/,/
